# The supplement of paper PMC8728848
# Only a selection was taken, and the strongest signals are over-represented in it overall.
# Columns and labels:
# Assay in all cases: glycan array binding signal (z-score within array); higher = stronger binding
# Details in all cases: glycan notation: IUPAC condensed, linker removed
# [1] = target: Fuc(a1-2)Gal(b1-3)GalNAc(a1-3)[Fuc(a1-2)]Gal(b1-4)Glc
# Method in brief: (§1)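 Arrays were curated from the Consortium for Functional Glycomics database, 3228 in total, and kept only where the protein sequence was available. Binding is expressed as a within-array Z-score. This score was averaged across arrays of the same protein sequence at different concentrations or buffers and across linkers, and negative values can be read as non-binding.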
# [2] = target: Fuc(a1-2)Gal(b1-3)GalNAc(a1-3)[Fuc(a1-2)]Gal(b1-4)GlcNAc
# Method in brief: as §1
# [3] = target: Fuc(a1-2)Gal(b1-4)[Fuc(a1-3)]GlcNAc(b1-2)Man(a1-3)[Fuc(a1-2)Gal(b1-4)[Fuc(a1-3)]GlcNAc(b1-2)Man(a1-6)]Man(b1-4)GlcNAc(b1-4)GlcNAc
# Method in brief: as §1
# [4] = target: Fuc(a1-2)Gal6S(b1-4)GlcNAc
# Method in brief: as §1
# [5] = target: Fuc(a1-2)[Gal(a1-3)]Gal
# Method in brief: as §1
# [6] = target: Fuc(a1-2)[GalNAc(a1-3)]Gal(b1-3)GalNAc(a1-3)[Fuc(a1-2)]Gal(b1-4)GlcNAc
# Method in brief: as §1
# [7] = target: Fuc(a1-2)[GalNAc(a1-3)]Gal(b1-3)GlcNAc
# Method in brief: as §1
# [8] = target: Fuc(a1-2)[GalNAc(a1-3)]Gal(b1-4)GlcNAc(b1-2)Man(a1-3)[Fuc(a1-2)[GalNAc(a1-3)]Gal(b1-4)GlcNAc(b1-2)Man(a1-6)]Man(b1-4)GlcNAc(b1-4)GlcNAc
# Method in brief: as §1
# [9] = target: Fuc(a1-2)[GalNAc(a1-3)]Gal(b1-4)GlcNAc(b1-3)Gal(b1-4)GlcNAc
# Method in brief: as §1
# [10] = target: Fuc(a1-2)[GalNAc(a1-3)]Gal(b1-4)GlcNAc(b1-3)Gal(b1-4)GlcNAc(b1-3)Gal(b1-4)GlcNAc
# Method in brief: as §1
# [11] = target: Fuc(a1-2)[GalNAc(a1-4)]Gal(b1-4)GlcNAc
# Method in brief: as §1
# [12] = target: Gal(a1-2)Gal
# Method in brief: as §1
# [13] = target: Gal(a1-3)Gal(b1-4)GlcNAc(b1-3)GalNAc
# Method in brief: as §1
# [14] = target: Gal(b1-3)GalNAc(a1-3)[Fuc(a1-2)]Gal(b1-4)Glc
# Method in brief: as §1
# [15] = target: Gal(b1-3)GalNAc(b1-4)[Neu5Ac(a2-3)]Gal(b1-4)Glc
# Method in brief: as §1
# [16] = target: Gal(b1-3)GlcNAc(a1-6)Gal(b1-4)GlcNAc
# Method in brief: as §1
# [17] = target: Gal(b1-3)GlcNAc(b1-3)Gal(b1-3)GlcNAc
# Method in brief: as §1
# [18] = target: Gal(b1-3)GlcNAc(b1-3)Gal(b1-4)GlcNAc
# Method in brief: as §1
# [19] = target: Gal(b1-4)GlcNAc(b1-2)Man(a1-6)[GlcNAc(b1-2)Man(a1-3)]Man(b1-4)GlcNAc(b1-4)GlcNAc
# Method in brief: as §1
# [20] = target: Gal3S(b1-4)[Fuc(a1-3)]Glc6S
# Method in brief: as §1
# [21] = target: GalNAc(a1-3)GalNAc
# Method in brief: as §1
# [22] = target: GalNAc(a1-3)GalNAc(a1-3)Gal(a1-4)Gal(b1-4)GlcNAc
# Method in brief: as §1
# [23] = target: Glc(a1-4)Glc
# Method in brief: as §1
# [24] = target: GlcNAc(b1-2)Gal(b1-3)GalNAc
# Method in brief: as §1
# [25] = target: GlcNAc(b1-2)Man(a1-3)[GlcNAc(b1-2)Man(a1-6)]Man(b1-4)GlcNAc(b1-4)GlcNAc
# Method in brief: as §1
# [26] = target: GlcNAc(b1-3)Gal(b1-4)GlcNAc
# Method in brief: as §1
# [27] = target: GlcNAc(b1-4)Gal(b1-4)GlcNAc
# Method in brief: as §1
# [28] = target: Kdn(a2-3)Gal(b1-3)GalNAc
# Method in brief: as §1
# [29] = target: Kdn(a2-3)Gal(b1-4)GlcNAc
# Method in brief: as §1
# [30] = target: Man(a1-2)Man(a1-6)[Man(a1-3)]Man(a1-6)[Man(a1-2)Man(a1-2)Man(a1-3)]Man(b1-4)GlcNAc(b1-4)GlcNAc
# Method in brief: as §1
# [31] = target: Neu5Ac(a2-3)Gal(b1-4)[Fuc(a1-3)]GlcNAc(b1-3)GalNAc
# Method in brief: as §1
# [32] = target: Neu5Ac(a2-3)GalNAc
# Method in brief: as §1
# [33] = target: Neu5Ac(a2-6)Gal
# Method in brief: as §1
# [34] = target: Neu5Ac(a2-8)Neu5Ac(a2-8)Neu5Ac(a2-8)Neu5Ac(a2-3)[GalNAc(b1-4)]Gal(b1-4)Glc
# Method in brief: as §1
binder,measurement,setting,value
"Flo10 (Saccharomyces cerevisiae), P36170 (protein) MPVAARYIFLTGLFLLSVANVALGTTEACLPAGEKKNGMTINFYQYSLKDSSTYSNPSYMAYGYADAEKLGSVSGQTKLSIDYSIPCNGASDTCACSDDDATEYSASQVVPVKRGVKLCSDNTTLSSKTEKRENDDCDQGAAYWSSDLFGFYTTPTNVTVEMTGYFLPPKTGTYTFGFATVDDSAILSVGGNVAFECCKQEQPPITSTDFTINGIKPWNADAPTDIKGSTYMYAGYYYPIKIVYSNAVSWGTLPVSVVLPDGTEVNDDFEGYVFSFDDNATQAHCSVPNPAEHARTCVSSATSSWSSSEVCTECTETESTSYVTPYVTSSSWSSSEVCTECTETESTSTSTPYVTSSSSSSSEVCTECTETESTSYVTPYVSSSTAAANYTSSFSSSSEVCTECTETESTSTSTPYVTSSSWSSSEVCTECTETESTSYVTPYVSSSTAAANYTSSFSSSSEVCTECTETESTSTSTPYVTSSSSSSSEVCTECTETESTSYVTPYVSSSTAAANYTSSFSSSSEVCTECTETESTSTSTPYVTSSSWSSSEVCTECTETESTSYVTPYVSSSTAAANYTSSFSSSSEVCTECTETESTSTSTPYATSSTGTATSFTASTSNTMTSLVQTDTTVSFSLSSTVSEHTNAPTSSVESNASTFISSNKGSVKSYVTSSIHSITPMYPSNQTVTSSSVVSTPITSESSESSASVTILPSTITSEFKPSTMKTKVVSISSSPTNLITSYDTTSKDSTVGSSTSSVSLISSISLPSSYSASSEQIFHSSIVSSNGQALTSFSSTKVSSSESSESHRTSPTTSSESGIKSSGVEIESTSTSSFSFHETSTASTSVQISSQFVTPSSPISTVAPRSTGLNSQTESTNSSKETMSSENSASVMPSSSATSPKTGKVTSDETSSGFSRDRTTVYRMTSETPSTNEQTTLITVSSCESNSCSNTVSSAVVSTATTTINGITTEYTTWCPLSATELTTVSKLESEEKTTLITVTSCESGVCSETASPAIVSTATATVNDVVTVYSTWSPQATNKLAVSSDIENSASKASFVSEAAETKSISRNNNFVPTSGTTSIETHTTTTSNASENSDNVSASEAVSSKSVTNPVLISVSQQPRGTPASSMIGSSTASLEMSSYLGIANHLLTNSGISIFIASLLLAIV",glycan array binding signal (z-score),[1],-0.704
same,glycan array binding signal (z-score),[2],0.044
same,glycan array binding signal (z-score),[3],-0.165
same,glycan array binding signal (z-score),[4],0.331
same,glycan array binding signal (z-score),[5],-0.579
same,glycan array binding signal (z-score),[6],1.12
same,glycan array binding signal (z-score),[7],-0.144
same,glycan array binding signal (z-score),[8],3.27
same,glycan array binding signal (z-score),[9],4.78
same,glycan array binding signal (z-score),[10],5.34
same,glycan array binding signal (z-score),[11],-0.76
same,glycan array binding signal (z-score),[12],3.67
same,glycan array binding signal (z-score),[13],-0.351
same,glycan array binding signal (z-score),[14],3.64
same,glycan array binding signal (z-score),[15],0.092
same,glycan array binding signal (z-score),[16],0.52
same,glycan array binding signal (z-score),[17],3.58
same,glycan array binding signal (z-score),[18],0.23
same,glycan array binding signal (z-score),[19],0.034
same,glycan array binding signal (z-score),[20],-0.042
same,glycan array binding signal (z-score),[21],0.641
same,glycan array binding signal (z-score),[22],1.74
same,glycan array binding signal (z-score),[23],-0.77
same,glycan array binding signal (z-score),[24],-0.768
same,glycan array binding signal (z-score),[25],-0.394
same,glycan array binding signal (z-score),[26],-0.536
same,glycan array binding signal (z-score),[27],-0.716
same,glycan array binding signal (z-score),[28],0.113
same,glycan array binding signal (z-score),[29],-0.202
same,glycan array binding signal (z-score),[30],-0.712
same,glycan array binding signal (z-score),[31],-0.323
same,glycan array binding signal (z-score),[32],-0.639
same,glycan array binding signal (z-score),[33],5.85
same,glycan array binding signal (z-score),[34],0.14
